Inconclusive results are not listed. Unmarked numbers belong to inactive results. Calls of active or inactive are those of the source. Calls come from the whole dose curve; as a rule, active = well fitted activation curve with a large enough effect; inconclusive = small, poorly fitted or top-dose-only effect; inactive = no such curve, though single readings can be large or run the other way.
assay: qHTS Assay for Agonists of the Relaxin Receptor RXFP1: V1B Hit Validation; conditions: HEK293 V1B cells, cAMP TR-FRET, 30 min; series mostly up to 115 µM; activation: at the top concentration;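 note: counter-screen in HEK293 cells expressing V1B rather than RXFP1 for selectivity; nearly all actives have a fitted effect of over 65% in size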;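 for activation: cAMP accumulation with PDE4 inhibitor Ro 20-1724 present during compound exposure; 0% = buffer alone basal and 100% = 29 nM porcine relaxin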
Text: NIH Chemical Genomics Center [NCGC]
NIH Molecular Libraries Probe Production Centers Network [MLPCN]
Assay Submitter (PI): Alexander Agoulnik
The relaxin hormone is involved in the variety of biological functions in normal tissues and diseases. The role of relaxin is well-established in female reproduction and parturition, mammary gland and endometrial development, maintenance of myometrial quiescence during pregnancy. Relaxin signaling through its G protein-coupled receptor (GPCR) RXFP1 results in ECM remodeling through regulation of collagen deposition, cell invasiveness, proliferation and overall tissue homeostasis. […] Recombinant human relaxin (rhRlx) is currently being tested in clinical trials as a protective agent in congestive heart failure, in treating severe preeclampsia, and as an anti-fibrotic agent in systemic sclerosis.
Upon relaxin binding RXFP1 activation leads to the activation of adenylate cyclase (AC) via Gs. cAMP will activate PKA, which phosphorylates many signaling proteins. Thus, detection of cAMP increase is an easy and reliable indication of relaxin receptor activation. To screen for agonists of the relaxin receptor, a HEK293T cell line stably transfected with RXFP1 was used. RXFP1 activation was assayed by changes in cAMP levels as detected with a time-resolved fluorescence energy transfer (TR-FRET) cAMP detection kit.
This assay measures activation of a cell expressing […], another GPCR targeted by relaxin, to determine the selectivity of compounds for RXFP1.
NCGC Assay Protocol Summary:
This is a cell-based assay for cAMP second messenger response to screen for agonists of the RXFP2 receptor. The assay was conducted in the presence of a PDE4 inhibitor (Ro 20174). The cells were lysed and the cAMP levels were measured with a TR-FRET cAMP kit. Presence of cAMP in the cell lysate disrupts binding between the cryptate-labeled anti-cAMP and d2-labeled cAMP pair, leading to a decrease in the TR-FRET signal. Data were normalized to the controls for basal activity (buffer only) and 100% activity (29 nM porcine relaxin). The EC50 values were determined from concentration-response data modeled with the standard Hill equation
1536-well assay protocol for the HEK293 V1B cAMP assay:
(1) Add 3 ul HEK293 RXFP2 cell culture. 2000 cells/well in DMEM/F12, 10% FBS, 1x Pen/Strep (dispensed offline with MultiDrop Combi).
(3) Add 23 nl compounds in DMSO solution. Final concentration was 0.5 - 58 uM.
(4) Incubate 30 min at 37C, 5% CO2.
(5) Add 1 ul cAMP-d2 in lysis buffer (HTRF cAMP HiRange kit, CisBio).
(6) Add 1 ul anti-cAMP antibody-cryptate in lysis buffer (HTRF cAMP HiRange kit, CisBio).
(7) Incubate 30 min at room temperature.
(6) Detect the assay plate in a ViewLux plate reader (PerkinElmer) with Ex=320 nm, Em1=615 nm and Em2=665 nm.
Keywords: relaxin, RXFP1, RXFP2, G-protein coupled receptor, cAMP, agonist, high throughput screening, MLSMR, MLSCN, NIH Roadmap, qHTS and NCGC
Potency is the fitted concentration of half-maximal effect.

| Structure (SMILES) | Potency | activation |
| --- | --- | --- |
| Nc1ncc2[nH]cnc2n1 | 24.5 µM (active) |  |
| CCNC(=O)[C@H]1O[C@@H](n2cnc3c(N)ncnc32)[C@H](O)[C@@H]1O | 1.94 µM (active) |  |
| O=C1OCc2cc(N=Nc3c(O)[nH]c(=O)[nH]c3=O)ccc21 | 15.4 µM (active) |  |
| O=c1[nH]c(O)c(N=Nc2ccc([N+](=O)[O-])cc2)c(=O)[nH]1 | 17.3 µM (active) |  |
| O=C(O)c1sc2cc(Cl)ccc2c1Cl | 19.4 µM (active) |  |
| Cn1c(O)c(N=Nc2cccc(S(=O)(=O)N3CCOCC3)c2)c(=O)n(C)c1=O | 13.8 µM (active) |  |
| CCC(Oc1cc(Cl)ccc1Cl)C(=O)N1CCC2(CC1)OCCO2 (configuration not stated) |  | 1.95% |
